# Most compounds without a hit are left out; they make up all but 3.6% or so of the library.
# esBAF inh: Bmi1 luciferase reporter increase in mESCs, primary screen, esBAF inhibitor project, mouse ES cells, Bmi1 luciferase knock-in, single point | 24 h; 100% = twice the neutral-well signal | reporter increase, % at 12.5 µM | 350,000 compounds, 2% hits; in the data active = activation above about 40%;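 also: 0% = median of the plate's neutral control wells and 100% = double that signal; a rise in the Bmi1 reporter signal indicates esBAF inhibition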
# APOBEC3G inh: APOBEC3G DNA deaminase inhibitors, primary screen, biochemical, fluorescence, single-stranded DNA substrate, uHTS | DNA dC->dU-editing enzyme APOBEC-3G (Homo sapiens), Q9HC16 | recombinant A3G, ssDNA deamination FAM/TAMRA fluorescence | inhibition, % at 20 µM | 330,000 compounds, 0.28% hits;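 active = inhibition of at least 40% at 20 µM, with no more than 30% in the related APOBEC3A deaminase screen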;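 also: plate controls were DMSO wells with A3G for no effect and wells lacking A3G enzyme for full effect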
# Target sequence (Q9HC16 whole entry, looked up): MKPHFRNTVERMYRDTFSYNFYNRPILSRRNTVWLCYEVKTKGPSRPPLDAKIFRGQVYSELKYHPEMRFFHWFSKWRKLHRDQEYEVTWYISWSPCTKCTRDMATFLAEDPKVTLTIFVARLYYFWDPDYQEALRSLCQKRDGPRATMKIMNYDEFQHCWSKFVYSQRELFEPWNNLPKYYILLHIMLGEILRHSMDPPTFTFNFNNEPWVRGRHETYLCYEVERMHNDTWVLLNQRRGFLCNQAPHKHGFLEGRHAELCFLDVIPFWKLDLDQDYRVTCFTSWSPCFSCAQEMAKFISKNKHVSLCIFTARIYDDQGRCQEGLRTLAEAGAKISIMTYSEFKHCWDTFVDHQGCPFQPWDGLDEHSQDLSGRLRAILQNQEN
# A3A deaminase: APOBEC3A ssDNA deaminase inhibitors, primary screen, selectivity assay for APOBEC3G inhibitor project, biochemical, FAM/TAMRA oligo cleavage fluorescence; 330,000 compounds, 0.41% hits; inhibition, % at 20 µM; recombinant A3A, FAM/TAMRA ssDNA deamination fluorescence; AID 493011, 2011; DNA dC->dU-editing enzyme APOBEC-3A (Homo sapiens), P31941;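 active = at least 40% inhibition at 20 µM here, with at most 30% in a related deaminase screen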;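 also: plate controls were A3A with DMSO for no effect and wells lacking A3A enzyme for full effect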
# Target sequence (P31941 whole entry, looked up): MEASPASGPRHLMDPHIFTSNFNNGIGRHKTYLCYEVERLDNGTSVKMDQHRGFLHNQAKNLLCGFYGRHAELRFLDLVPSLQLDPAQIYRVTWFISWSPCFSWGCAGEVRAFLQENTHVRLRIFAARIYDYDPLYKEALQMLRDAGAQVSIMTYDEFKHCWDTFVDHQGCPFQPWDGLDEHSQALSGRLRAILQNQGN
# PHOSPHO1 inh: PubChem AID 1565. Phosphoethanolamine/phosphocholine phosphatase (Homo sapiens), Q8TCT1. recombinant PHOSPHO1, absorbance phosphatase assay. inhibition, % at 13.3 µM. 290,000 compounds, 1.1% hits; in the data active = inhibition above about 60%
# MITF act: activators of MITF-driven TRPM1 promoter reporter, primary screen, cell-based, SK-MEL-5, luciferase, single point. 300,000 compounds, 0.75% hits. SK-MEL-5 TRPM1-promoter luciferase, 24 h; % of positive control, neutral wells = 0. activation, % at 12.5 µM. AID 588334, 2011;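 active = mean activation of at least 80% with every replicate also reaching 80%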;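 also: 0% = neutral control wells and 100% = parthenolide positive control wells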
# Wnt act: Wnt/beta-catenin pathway activators, primary screen, cell-based, plate reader, single point; activation, % at 9.35 µM; 300,000 compounds, 1.2% hits; Wnt/beta-catenin reporter cell assay, activator; in the data active = activation above about 30%, passing the limit was not always enough;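 also: 0% = neutral control wells and 100% = positive control wells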
# * marks the source's active call; other numbers are inactive results; ? = inconclusive; . = not tested or not shown.
SMILES,esBAF inh,APOBEC3G inh,A3A deaminase,PHOSPHO1 inh,MITF act,Wnt act
CO[C@@H]1CN(C)C(=O)c2cc(NS(=O)(=O)CC(F)(F)F)ccc2OC[C@@H](C)N(CCC(F)(F)F)C[C@H]1C,-0.4,.,.,.,.,.
Cc1ccc(NC(=S)NC(=O)C2CCCC2)cc1C,.,-3.3,-1.9,17.4,114.3*,27.5
O=C(NCC1CC1)[C@H]1[C@H](CO)[C@H]2Cn3c(ccc(-c4ccccc4)c3=O)[C@H]2N1CC1CC1,-3.0,.,.,.,.,.
Cn1nnnc1SCC(=O)Nc1nc2c(s1)CCCC2,17.8,-2.5,-2.3,-9.4,93.1*,?
Cc1c(-c2ccccc2)sc(N)c1C(=O)N1CCOCC1,-4.1,-3.2,1.0,74.4*,2.6,5.0
CCc1ccc(C(=O)CN2C(=O)NC3(CCCCCC3)C2=O)cc1,64.0*,-7.2,0.7,.,75.2,13.2
Oc1ccc(/C=N/Nc2cccc(Cl)n2)c(O)c1,33.6,-7.9,-0.7,.,109.1*,18.1
O=C(CC1CC2CCC1C2)Nc1nc(-c2ccccn2)cs1 (stereo not given),.,-8.1,-2.5,20.3,7.0,6.2
C[C@H]1CCCCO[C@@H](CN(C)C(=O)c2ccccc2)[C@@H](C)CN([C@@H](C)CO)C(=O)c2cc(NC(=O)Nc3ccc(C(F)(F)F)cc3)ccc2O1,-10.7,.,.,.,.,.
COc1ccc(Nc2ncnc3ccccc23)c(OC)c1,10.1,2.5,0.8,8.0,15.2,-1.5
C[C@@H]1CCCCO[C@@H](CN(C)Cc2ccccc2)[C@@H](C)CN([C@H](C)CO)C(=O)c2cc(NC(=O)CCCN(C)C)ccc2O1,-7.0,.,.,.,.,.
C[C@H]1CCCCO[C@H](CN(C)C(=O)C2CCCCC2)[C@@H](C)CN([C@@H](C)CO)C(=O)c2cc(NC(=O)Nc3ccc(F)cc3)ccc2O1,-0.7,.,.,.,.,.
CC(=O)N1CCN(c2nc3ccc(Br)cc3s2)CC1,54.2*,-4.4,-3.4,-32.1,78.8,23.2
c1cn2c(Nc3ccc4c(c3)OCCO4)c(-c3ccc(N4CCOCC4)cc3)nc2cn1,.,-0.8,1.1,27.4,30.0,49.1*
CN(CCC1CCCCO1)C(=O)c1cc(COc2ccc(F)cc2F)on1 (stereo not given),1.9,-6.9,-2.7,17.6,3.7,3.3
CC(=O)NCCN=C(C)c1sc2ccccc2c1O,41.0*,0.8,1.9,5.7,22.2,.
Cc1noc(C)c1C(=O)Nc1nc(-c2cc(F)ccc2F)cs1,74.3*,-9.8,-3.0,.,29.8,9.5
COCCn1nnnc1C(c1cc2cc(C)ccc2[nH]c1=O)N1CCCCCC1 (stereo not given),-4.5,12.0,-0.5,92.3*,-4.9,.
O=C(N/N=C\c1ccccn1)C1COc2cc3ccccc3cc2O1 (stereo not given),-1.6,0.2,-0.1,13.4,.,-1.8
CC(=O)C1CCCN(C(=O)c2ccc3oc(CCc4ccccc4)nc3c2)C1 (stereo not given),?,-1.9,-5.7,15.9,24.8,13.5
O=C([C@H]1[C@H](CO)[C@H]2Cn3c(ccc(C4=CCCCC4)c3=O)[C@H]2N1Cc1nccs1)N1CCCCC1,-0.9,.,.,.,.,.
C=CCn1c(SCc2nc3ccccc3[nH]2)nnc1-c1ccccn1,17.9,-10.8,-2.1,34.6,8.0,-2.4
CCNC(=O)N1CCN(c2ccc(N3CCN(Cc4ccccc4)[C@@H](C)C3)c(C)c2)[C@H](C)C1,.,.,.,.,.,-2.8
O=C(/C=C/c1nc2ccccc2s1)N1CCCCCC1,32.4,5.2,-2.0,2.2,100.4*,10.2
Cc1ccc(C)c(Cn2nnc(C(=O)Nc3ccc4c(c3)OCCO4)c2N)c1,64.1*,-3.1,1.8,.,84.6*,23.1
SMILES,esBAF inh,APOBEC3G inh,A3A deaminase,PHOSPHO1 inh,MITF act,Wnt act
N#C/C(=C/c1ccc(N2CCOCC2)o1)C(=O)Nc1ccccc1,36.1,.,.,36.7,57.7,50.3*
NC(=O)C1CCN(C(=O)c2ccc3nc(N4CCCCC4)sc3c2)CC1,.,2.6,-0.7,28.5,46.0,1.0
O=C(Nc1cccc2ncccc12)c1ccc(F)cc1,.,-5.3,-2.2,3.2,5.6,-1.7
Cc1ccc2c(c1)COc1c3ccc(C(=O)NCC4CC4)cc3nn1-2,93.7*,20.9,5.4,26.5,77.7,17.7
CC(C)NC(=O)Nc1ccc2c(c1)CC(=O)N([C@@H](C)CO)C[C@@H](C)[C@H](CN(C)C(=O)Nc1ccc(F)cc1)O2,-6.3,.,.,.,.,.
CC(=O)Nc1ccccc1C(=O)C(=O)Nc1ccc(Cl)cc1,.,-1.7,3.9,33.9,15.8,-0.3
Fc1cc(F)c2nc(N3CCCCC3)sc2c1,66.2*,-3.0,-3.8,25.3,45.8,20.6
N=C1C(c2nc3ccccc3s2)=C(O)CN1Cc1ccccc1,48.2*,-2.7,-0.7,11.6,29.8,.
CSCCC(NC(N)=O)C(=O)Nc1ccc(C)cc1 (stereo not given),.,-2.5,-0.9,62.9*,15.8,1.7
C[C@@H]1CN([C@H](C)CO)C(=O)c2cccc(NC(=O)C3CC3)c2O[C@H]1CN(C)S(=O)(=O)c1ccc(F)cc1,2.7,.,.,.,.,.
Oc1ccc(/C=C/c2cc(O)cc(O)c2)cc1,-3.5,-5.5,0.6,18.2,104.2*,0.0
Cc1ccc(S(=O)(=O)N(C)C[C@@H]2Oc3ccc(NC(=O)CCN4CCOCC4)cc3CC(=O)N([C@@H](C)CO)C[C@H]2C)cc1,0.3,.,.,.,.,.
COc1ccccc1C(=O)Nc1nnc(-c2ccccc2)s1,46.9*,-4.4,-1.5,8.5,.,8.4
COC(=O)c1ccc(CSC2=NCCS2)cc1,.,-2.7,1.9,-6.2,84.2*,.
C=CCN(C(=O)Cn1c(C(=O)OC)cc2oc(C)cc21)c1ccccc1,-10.6,5.1,2.4,74.3*,-4.7,1.1
CC(=O)c1sc(NC(=O)c2oc3ccc(F)cc3c2C)nc1C,49.8*,-3.3,-2.2,.,66.3,39.4*
CC(=O)Nc1cccc(OCCCNC(=O)c2ccc(F)cc2)c1,5.1,7.7,0.2,16.2,13.5,13.6
CN1C(=O)/C(=C/C=C2\SCCN2C)N(C)C1=S,66.2*,-2.4,3.5,14.7,70.9,-0.8
O=C(Nc1ccc(F)cc1)N[C@@H]1C=C[C@@H](CC(=O)N2CCOCC2)O[C@H]1CO,-0.2,.,.,.,.,.
Cc1cccc(C(=O)OCC(=O)c2c(C)[nH]c3ccccc23)c1O,72.8*,-3.1,-1.3,.,81.6*,37.1*
O=C1S/C(=C\c2ccc(N3CCOCC3)o2)C(=O)N1Cc1c(F)cccc1Cl,-6.2,-12.5,-13.4,10.0,-5.0,-0.6
CCc1noc(C)c1C(=O)Nc1cc(S(=O)(=O)N2CCOCC2)ccc1OCC(F)(F)F,.,9.4,9.1,.,-0.1,6.0
Cc1ccc(-c2noc(CSc3ccccc3)n2)cc1,-0.5,-1.7,-0.2,17.5,102.2*,51.7*
O=C(Nc1ccccc1Cl)c1cccs1,14.8,-2.1,1.6,-6.8,35.2,.
CO[C@H]1CN(C)C(=O)c2ccc(NS(C)(=O)=O)cc2OC[C@H](C)N(C(=O)C2CC2)C[C@H]1C,-0.2,.,.,.,.,.
